Compounds without any hit were thinned out: in the full panel of roughly 79,000, 15% have a hit. Unmarked numbers belong to inactive results. Calls of active or inactive are those of the source. Cut-off read from the data, not from the text of the source: active = growth inhibition above about 70%; inactive = the rest.
How the values were obtained:
[1] = NCI Yeast Anticancer Drug Screen. Data for the rad50 strain (AID 155);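 note: 0% = growth of vehicle-only cultures of the same strain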; details: S. cerevisiae rad50 strain growth inhibition, hits give high values
Procedure, shortened: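 Compounds were tested on a yeast strain with an engineered DNA damage repair alteration; the reported value is growth inhibition normalised to vehicle treatment.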

[2] = NCI Yeast Anticancer Drug Screen. Data for the mec2-1 strain (AID 157); details: S. cerevisiae mec2-1 strain, hits give high values
Procedure, shortened: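 Test agents were screened against the mec2-1 yeast strain, with defined DNA repair or cell cycle alteration. Growth was scored as inhibition against vehicle-only controls.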

[3] = NCI Yeast Anticancer Drug Screen. Data for the sgs1 mgt1 strain (AID 161);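 note: 0% = growth of cultures given vehicle only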; details: S. cerevisiae sgs1 mgt1 strain, hits give high values
Procedure, shortened: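 Inhibition of yeast growth, normalised to vehicle-treated controls, is reported for a strain bearing genetic alterations in DNA damage repair.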

[4] = NCI Yeast Anticancer Drug Screen. Data for the cln2 rad14 strain (AID 165);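 note: 0% = growth equal to vehicle treated cultures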; details: S. cerevisiae cln2 rad14 strain, hits give high values
Procedure, shortened: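 Growth of compound-exposed yeast (cln2 rad14 genotype) measured and expressed as inhibition relative to vehicle.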

[5] = NCI Yeast Anticancer Drug Screen. Data for the bub3 strain (AID 167); details: S. cerevisiae bub3 mutant strain, hits give high values
Procedure, shortened: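 Growth of a checkpoint-deficient yeast mutant is measured after compound exposure. Values represent inhibition relative to vehicle.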

[6] = NCI Yeast Anticancer Drug Screen. Data for the mlh1 rad18 strain (AID 175); details: S. cerevisiae mlh1 rad18 strain growth inhibition, hits give high values
Procedure, shortened: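 In this whole-cell yeast screen, a strain with altered DNA damage repair is challenged with compound, and its growth is measured against matched vehicle-treated controls.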

[7] = at 5.0 µM (retest, dose inferred, filed as 0.5)
[8] = at 50.0 µM (retest, dose inferred, filed as 5.0)

Row | Structure (SMILES) | growth inhibition [1, 7] | growth inhibition [1, 8] | growth inhibition ([1]; at 50.0 µM) | growth inhibition [2, 7] | growth inhibition [2, 8] | growth inhibition ([2]; at 50.0 µM) | growth inhibition [3, 7] | growth inhibition [3, 8] | growth inhibition ([3]; at 50.0 µM) | growth inhibition [4, 7] | growth inhibition [4, 8] | growth inhibition ([4]; at 50.0 µM) | growth inhibition [5, 7] | growth inhibition [5, 8] | growth inhibition ([5]; at 50.0 µM) | growth inhibition [6, 7] | growth inhibition [6, 8] | growth inhibition ([6]; at 50.0 µM)
1 | O=C(Nc1cccc(C(F)(F)F)c1)O/N=C(/Cl)CCl | 3% | 100% (active) | 88.5% (active) | -19% | 100% (active) | 91.7% (active) | -51% | 99% (active) | 84.7% (active) | -8% | 100% (active) | 90.5% (active) | -38% | 100% (active) | 88.8% (active) | -9% | 100% (active) | 84.2% (active)
2 | Oc1cc(-[n+]2ccccc2)c(O)c2ccccc12 | 15% | 82% (active) | -11.2% | 9% | 68% | 3.45% | 5% | 80% (active) | -5.35% | 9% | 71% (active) | 37.8% | 21% | 91% (active) | 6.3% | 28% | 83% (active) | 20.8%
3 | CSC(=Nc1ccccc1)NC(=O)Nc1ccc(Cl)cc1 | -8% | -11% | -1.45% | 5% | -15% | 5% | -34% | -17% | -2.1% | -18% | -17% | -31.2% | -22% | -4% | 2.55% | -7% | -5% | 3.15%
4 | CCC(C)OC(=O)Nc1cccc(Cl)c1 (configuration not stated) | 12% | 61% | 83.4% (active) | -7% | 1% | 23.9% | 4% | 14% | 79.5% (active) | 6% | -16% | 14.8% | -19% | -8% | 1.4% | 5% | 29% | 78.8% (active)
5 | CC(=O)SC1C(=O)N(C)C(SC(C)=O)C(=O)N1C (configuration not stated) | -5% | -21% | 95.8% (active) | -5% | 11% | 97% (active) | 0% | 55% | 96.6% (active) | -1% | 0% | 95% (active) | 0% | -3% | 95.6% (active) | -2% | 70% (active) | 96.5% (active)
6 | Clc1ccc(-c2nnc(-c3ccccn3)o2)c(Cl)c1 | 4% | 99% (active) | 99.2% (active) | -1% | 80% (active) | 28.1% | 0% | 99% (active) | 99.2% (active) | -2% | 83% (active) | 92.7% (active) | 1% | 94% (active) | 70.1% (active) | 1% | 96% (active) | 99.4% (active)
7 | O=C(O)C(S(=O)(=O)O)S(=O)(=O)O | 99% (active) | 99% (active) | 99.2% (active) | 54% | 99% (active) | 99.4% (active) | 100% (active) | 99% (active) | 99.1% (active) | 100% (active) | 99% (active) | 99.3% (active) | 99% (active) | 99% (active) | 98.4% (active) | 99% (active) | 99% (active) | 99.3% (active)
8 | CCOC(=O)/C(=C/c1ccc(Cl)cc1)N(CC)CC | 16% | 15% | 64.3% | -21% | 20% | 55.2% | 2% | 18% | 54.3% | 43% | 58% | 76.2% (active) | 9% | 36% | 64.8% | -13% | -2% | 53.1%
9 | O=C(O)C(Cc1cc(I)c(O)c(I)c1)c1ccccc1 (configuration not stated) | -14% | 29% | 60.1% | -1% | 34% | 19.2% | -25% | 38% | 16.8% | -5% | 41% | 32.6% | -4% | 29% | 21.9% | 0% | 45% | 57.5%
10 | O=C1OC(c2ccc(O)cc2)=C(c2ccccc2)C1c1ccccc1 (configuration not stated) | 9% | 36% | 99.4% (active) | -7% | 29% | 99.5% (active) | -10% | 47% | 99.5% (active) | 4% | 26% | 99.5% (active) | 2% | 29% | 99.4% (active) | 10% | 67% | 99.5% (active)
11 | CC(C)(C)OC(=O)N[C@H]1CC2(C=C(Cl)C(=O)C(Cl)=C2)OC1=O | 32% | 70% (active) | 86.5% (active) | 16% | 72% (active) | 80.8% (active) | 23% | 90% (active) | 90.8% (active) | 13% | 31% | 69.2% | 14% | 83% (active) | 70.4% (active) | 43% | 92% (active) | 81% (active)
12 | COc1cc(OC)c(C(c2cc3c(cc2O)OCO3)N2CCOCC2)c(OC)c1 (configuration not stated) | 2% | 99% (active) | 57.9% | 2% | 98% (active) | 61.1% | -1% | 98% (active) | 50.3% | 0% | 99% (active) | 23.7% | 5% | 99% (active) | 18.8% | -2% | 99% (active) | 63.2%
13 | OC1(c2ccccc2)CN(CCl)CC(c2ccccc2)O1 (configuration not stated) | -2% | 7% | -10.6% | 0% | 2% | 17.3% | -1% | 7% | 46% | 12% | 15% | 10.4% | 2% | 6% | 71.8% (active) | -2% | 7% | 47.4%
14 | CC(C)N(CC(=O)c1ccc2cc(Cl)c3ccccc3c2c1)C(C)C | 20% | 97% (active) | 99% (active) | 34% | 98% (active) | 98.6% (active) | 79% (active) | 98% (active) | 98.8% (active) | 8% | 98% (active) | 98.2% (active) | 32% | 97% (active) | 98.5% (active) | 39% | 98% (active) | 98.5% (active)
15 | COc1cccc2c1[n+]([O-])c1cccc(O)c1[n+]2[O-] | 98% (active) | 99% (active) | 91.4% (active) | 99% (active) | 100% (active) | 90.4% (active) | 100% (active) | 100% (active) | 87.5% (active) | 93% (active) | 99% (active) | 88.4% (active) | 99% (active) | 100% (active) | 84.2% (active) | 97% (active) | 99% (active) | 91.7% (active)
16 | C/C=C/C/S(=N\S(=O)(=O)c1ccc(C)cc1)c1ccccc1 (configuration not stated) | 4% | 93% (active) | 96.7% (active) | 4% | 88% (active) | 95.5% (active) | 11% | 97% (active) | 81.5% (active) | 1% | 73% (active) | 40.9% | -7% | 97% (active) | 94.7% (active) | 5% | 95% (active) | 93.3% (active)
17 | Cc1c2c(c(C)c3c4c(oc13)CCCC4)C=NCC2 | -4% | 49% | 69.7% | 3% | 41% | 92.8% (active) | -7% | 36% | 25% | -46% | 26% | 29.2% | -8% | -78% | 50.2% | -5% | 45% | 80.1% (active)
18 | Cc1[nH]ccc2c(C)c3nc4ccccc4c3cc12 | 47% | 97% (active) | 90% (active) | 10% | 87% (active) | 88.3% (active) | 14% | 87% (active) | 90.5% (active) | 4% | 82% (active) | 82.9% (active) | 9% | 73% (active) | 89% (active) | 13% | 95% (active) | 90.3% (active)
19 | Cc1c(N=Nc2ccc(Cl)cc2)c(-c2ccccc2)n(C2OC(CO)C(O)C(O)C2O)c(=S)c1C#N (configuration not stated) | -9% | 89% (active) | 96.6% (active) | -13% | 96% (active) | 97.2% (active) | 18% | 48% | 97.5% (active) | 18% | 95% (active) | 97.1% (active) | -2% | 95% (active) | 97.3% (active) | -7% | 96% (active) | 97.4% (active)
